In the library only some 2.1% were active in any assay of this set; here they are far more common.
bovine MsrA act: activators of bovine methionine sulfoxide reductase A; activation, % at 10.6 µM; 0.3% of 360,000 active; AID 602163; purified bovine MsrA, absorbance read-out; in the data active = activation above about 7.5%;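 note: 0% = vehicle and 100% = reference activator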
ABCB6 inh MLPCN: inhibitors of human ABC transporter ABCB6; 0.19% of 360,000 active; Q9NP58; K562-ABCB6 porphyrin accumulation, flow cytometry, 1 h; stronger effect = lower value; fluorescence ratio to DMSO, % at 10 µM;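 active = fluorescence ratio to DMSO below 75%, the collection mean minus 3 SD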;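 note: signal is porphyrin accumulated inside mitochondria; 100% equals median channel fluorescence of DMSO control wells; lower ratio means ABCB6 inhibition with less porphyrin fluorescence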
SMARCA2 act: increases SMARCA2 function in MMTV reporter cells | MG213 cells, MMTV-luciferase reporter, dexamethasone, overnight | activation, % at 9.1 µM | 1% of 370,000 active | AID 652017; in the data active = activation above about 7.8%;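 note: 0% = vehicle wells and 100% = reference activator wells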
MsrA inhibitor: bovine MsrA inhibition; purified bovine MsrA, absorbance read-out; inhibition, % at 15.5 µM; 0.75% of 360,000 active; in the data active = inhibition above about 4.5%;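 note: 0% = vehicle wells with enzyme and 100% = reference inhibitor wells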
ABCB6 blocker 1: inhibitors of human ABC transporter ABCB6; AID 602430; ratio response (% of DMSO), % at 10 µM; K562-ABCB6 porphyrin accumulation, flow cytometry, 1 h; stronger effect = lower value; shares compounds with ABCB6 inh MLPCN; 700 tested, under 10 active;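 active = repeat-averaged ratio response below 75% of DMSO, the collection mean minus 3 SD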;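 note: median porphyrin fluorescence at 575 nm with 488 nm excitation from mitochondria; lower ratio means less porphyrin signal so ABCB6 inhibition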
MsrA activ conf: confirmation of bovine methionine sulfoxide reductase A activators; AID 602270; 12% of 1,000 active; activation, % at 10.6 µM; shares compounds with bovine MsrA act; purified bovine MsrA, absorbance read-out; in the data active = activation above about 4%;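 note: enzyme coupled to thioredoxin and thioredoxin reductase with NADPH; 0% = vehicle wells and 100% = reference activator wells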
* = called active by the depositor; . = no result given.

SMILES | bovine MsrA act | ABCB6 inh MLPCN | SMARCA2 act | MsrA inhibitor | others
CCn1c(O)c(/C=N/NC(=O)c2ccncc2)c(=O)[nH]c1=S | -4 | 99 | 0 | 3
CC(=O)O[C@H]1CCC2C3CC[C@H]4[C@@H](O)[C@H](O)CC[C@]4(C)C3CC[C@@]21C (some centres not stated) | -1 | 95 | 5 | 0
CC(C)CCCn1c(O)c(/C=C2/C=CC=N2)c(=O)[nH]c1=O | -2 | 70* | -1 | 0 | ABCB6 blocker 1=102
Cc1nonc1OCCNc1ccc([N+](=O)[O-])c2cccnc12 | -4 | 72* | -2 | 0 | ABCB6 blocker 1=112
COc1cccc(C(c2nnnn2Cc2ccccc2)N2CCC(n3c(=O)[nH]c4ccccc43)CC2)c1OC (configuration not stated) | -4 | 74* | -5 | 0 | ABCB6 blocker 1=96
CCN1CCN(Cc2nc3ccc([N+](=O)[O-])cc3c(=O)n2-c2ccccc2F)CC1 | -3 | 97 | -3 | 2
CN(C)CCOC(=O)c1cn(Cc2ccccc2)c2ccccc12 | -3 | 7.0* | 2 | -1 | ABCB6 blocker 1=95
COc1ccc(C(C)=O)cc1Cc1c(O)[nH]c(=S)[nH]c1=O | -2 | 65* | 4 | 1 | ABCB6 blocker 1=102
CC(C)(C)n1nnnc1C1CN=C(c2ccccc2)c2ccccc2N1 (configuration not stated) | . | . | 0 | .
C=CC1C[N+]2(C)CCC1CC2C(O)c1ccnc2ccccc12 (configuration not stated) | . | . | 1 | -1
O=C(N/N=C/c1c(O)n(C2CCCCC2)c(=S)[nH]c1=O)c1ccccc1 | -3 | 12* | 2 | 1
CCOc1ccc(C(C)=O)cc1Cc1c(O)[nH]c(=S)[nH]c1=O | -2 | 102 | 1 | 1
CCCCn1c(O)c(C=NCCCn2ccnc2)c(=O)[nH]c1=O | 0 | 100 | 0 | -1
O=C1NC(=O)N(CC2CCCO2)C(=O)/C1=C/c1cccs1 (configuration not stated) | -3 | 103 | -4 | 1
NC(Cc1ccc(O)cc1)C(=O)NN=Cc1ccc(N(CCCl)CCCl)cc1 (configuration not stated) | -6 | 102 | -5 | 7.7*
Cc1cc(N2CCNC[C@H]2C)ccc1N1CCN[C@H](C)C1 | . | . | -3 | 1
O=C1C2CC=CCC2C(=O)N1SC(Cl)(Cl)Cl (configuration not stated) | . | . | 2 | 0
CCN(CC)c1ccc(/C=C2/C(=O)NC(=O)N(CC3CCCO3)C2=O)cc1 (configuration not stated) | -7 | 101 | -2 | 5.2*
c1ccc(Cn2nnnc2C2CN=C(c3ccccc3)c3ccccc3N2)cc1 (configuration not stated) | . | . | -3 | .
COc1cccc(N2C(=O)CC(=O)NC2=O)c1 | 0 | 71* | -3 | 0 | ABCB6 blocker 1=102
COc1ccccc1-n1c(/C=C/c2ccc(O)cc2)nc2ccccc2c1=O | -2 | 97 | -2 | 4.6*
C/C=C(\C)C(=O)N[C@@H](c1ccccc1)[C@@H](O)C(=O)O[C@H]1C[C@@]2(O)[C@@H](OC(=O)c3ccccc3)C3[C@](C)(C(=O)[C@H](OC(C)=O)C(=C1C)C2(C)C)[C@H](O)C[C@H]1OC[C@@]31OC(C)=O (some centres not stated) | 10* | 99 | 0 | 0 | MsrA activ conf=-1
C=C1C(=O)OC2CC3(C)OC3C3OC3C3=CC(OC3=O)C12 (configuration not stated) | -12 | 36* | -7 | 1
O=c1[nH]c(=O)n(Cc2ccc(F)cc2)c(O)c1C=NCCCn1ccnc1 | -2 | 106 | -1 | 1
CCC(=O)c1cn(Cc2ccccc2)c2ccccc12 | -2 | 97 | -3 | 1
SMILES | bovine MsrA act | ABCB6 inh MLPCN | SMARCA2 act | MsrA inhibitor | others
O=C(O)c1ccc(N=Cc2c(O)[nH]c(=O)[nH]c2=O)cc1 | -3 | 98 | -4 | 4.6*
O=c1[nH]c(=S)n(Cc2ccc(F)cc2)c(O)c1C=NCCCn1ccnc1 | -5 | 99 | -1 | 4.5*
CN(C)C(=O)Oc1ccc(C(=O)c2ccccc2)cc1 | -5 | 103 | 7.9* | 1
CN1CCc2cc3c(c4c2C1Cc1ccccc1-4)OCO3 (configuration not stated) | 48* | 120 | -3 | 1
COc1cc(OC)c(C=O)c(OC(=O)N(C)C)c1 | -3 | 96 | 2 | 0
CCOC(=O)CN1C(=O)C2(C(C#N)=C(N)Oc3ccccc32)C(C(=O)OC)=C1C (configuration not stated) | -4 | 95 | 1 | 0

Compound activity deposited in PubChem BioAssay by several laboratories.
